For 31 compounds, inhibition results are on record in ChEMBL document CHEMBL1961873, “Compounds: GSK PKIS; Assays: Nanosyn kinase panel” (2012).

Several values for one entry are separate records, joined by “and”; a condition that tells them apart may be missing. Identical values can stand only once.

In one assay the target is Phosphorylase b kinase gamma catalytic chain, skeletal muscle/heart isoform (Homo sapiens) (UniProt Q16816). To be noted: at 1 µM.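 Also: each value is a mean percent inhibition of PHKG1.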
Sequence of Phosphorylase b kinase gamma catalytic chain, skeletal muscle/heart isoform (Homo sapiens) (Q16816 whole entry, looked up, canonical isoform): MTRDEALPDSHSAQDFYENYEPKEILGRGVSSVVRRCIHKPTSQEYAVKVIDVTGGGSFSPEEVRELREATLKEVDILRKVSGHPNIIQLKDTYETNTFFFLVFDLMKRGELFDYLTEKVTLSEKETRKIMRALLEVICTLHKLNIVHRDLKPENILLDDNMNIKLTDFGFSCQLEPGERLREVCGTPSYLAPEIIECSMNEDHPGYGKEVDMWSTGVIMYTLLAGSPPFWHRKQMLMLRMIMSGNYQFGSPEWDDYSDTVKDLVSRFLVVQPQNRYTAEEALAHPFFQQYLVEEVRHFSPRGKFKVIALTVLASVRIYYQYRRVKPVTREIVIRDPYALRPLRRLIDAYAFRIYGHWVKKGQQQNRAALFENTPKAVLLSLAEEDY
With `CCCNc1cccc(-n2ncc3c(N/N=C/c4ccncc4)ncnc32)c1`, the inhibition (usually the change of the read-out against control, counted positive when it falls) came to 19.5%.

For the compound `CC1=C(C(=O)Nc2ccc3[nH]nc(C)c3c2)C(c2ccc(C(F)(F)F)cc2)CC(=O)N1` (stereo unspecified), the inhibition is 0.7%.

In the case of `CN1CCC(C(=O)Nc2n[nH]c3nc(-c4ccc(O)cc4)c(Br)cc23)CC1`, the inhibition is 16.1% and 3.32%.

In the case of `Cc1cc(O)cc(C)c1/C=C/c1cncc(C(=O)OC(C)(C)C)c1`, the inhibition was -7.1%.

For `CN1CCN(Cc2ccc(-c3cc4ncnc(Nc5ccc(OCc6cccc(F)c6)c(Cl)c5)c4s3)o2)CC1`, the inhibition was 6.3% and 12.4%.

The target of the next assay is T1, Phosphorylase b kinase gamma catalytic chain, liver/testis isoform (Homo sapiens) (UniProt P15735).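 Also: values are mean inhibition of PHKG2.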
T1 sequence (whole entry): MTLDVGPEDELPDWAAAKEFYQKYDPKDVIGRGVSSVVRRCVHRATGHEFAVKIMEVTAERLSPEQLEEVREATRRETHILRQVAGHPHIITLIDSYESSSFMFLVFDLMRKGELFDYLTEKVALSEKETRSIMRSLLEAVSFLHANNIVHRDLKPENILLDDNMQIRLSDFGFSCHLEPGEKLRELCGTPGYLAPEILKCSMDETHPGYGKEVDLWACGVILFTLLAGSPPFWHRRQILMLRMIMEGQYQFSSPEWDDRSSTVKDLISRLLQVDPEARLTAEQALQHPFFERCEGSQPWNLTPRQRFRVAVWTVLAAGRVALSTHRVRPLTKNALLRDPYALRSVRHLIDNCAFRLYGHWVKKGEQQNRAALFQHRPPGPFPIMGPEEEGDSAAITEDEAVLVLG
The following applies: at 0.1 µM.
On to `FC(F)(F)CNc1nccc(-c2cnn3ncccc23)n1`, for which the inhibition is 3.98%.

Turning to `CCOc1ccc2c(-c3ccnc(Nc4cc(OC)cc(C(F)(F)F)c4)n3)cnn2n1`, the inhibition was 0.61%.

Take `CCS(=O)(=O)c1ccc(OC)c(Nc2ncc(-c3cccc(C(C)=O)c3)o2)c1`: the inhibition amounted to 3.37%.

As for `CS(=O)(=O)CCNCc1ccoc1-c1ccc2ncnc(Nc3ccc(OCc4ccccc4)cc3)c2c1`, the inhibition was determined as 0.65%.

Take `NS(=O)(=O)c1cccc(N/C=C2\C(=O)Nc3ccccc32)c1`: the inhibition came out at 5.62%.

As for `CCn1c(-c2nonc2N)nc2cncc(C(=O)NCCNC)c21`, the inhibition amounted to 5.01%.

As to `CS(=O)(=O)CCNCc1ccc(-c2ccc3ncnc(Nc4ccc(OCc5cccc(C(F)(F)F)c5)cc4)c3c2)o1`, the inhibition stood at 5.95%.

Turning to `COc1cc(N2CCN(C(C)C)CC2)ccc1Nc1nc(Nc2cccc(F)c2C(=O)O)c2cc[nH]c2n1`, the inhibition is 6.18%.

`O=C(O[C@H]1CN[C@H](C#Cc2cc3ncnc(Nc4ccc5c(cnn5Cc5ccccc5)c4)c3s2)C1)N1CCOCC1`: the inhibition was -0.83%.

Take `CS(=O)(=O)Nc1ccc(-c2cc(-c3ccccc3)cc(C(N)=O)c2N)cc1`: the inhibition is 1.4%.

In the case of `CCS(=O)(=O)c1ccc(OC)c(Nc2ncc(-c3cccc(F)c3)o2)c1`, the inhibition is 6.86%.

Regarding `O=C1Nc2ccccc2/C1=C1\CCc2cc(O)ccc21`, the inhibition worked out at 6.64%.

Consider `Cc1ccc(-c2cc3c(NC(=O)C4CC4)ncnc3o2)cc1`, for which the inhibition is 4.46%.

For `CS(=O)(=O)Nc1ccc(-c2ccc3c(NC(=O)C4CC4)n[nH]c3c2)cc1`, the inhibition came out at 3.59%.

For the compound `Cn1c(-c2nonc2N)nc2cnccc21`, the inhibition was 4.05%.

For `COc1cccc(-n2ncc3c(N/N=C/c4ccc(C(=O)NCCN(C)C)cc4)ncnc32)c1`, the inhibition amounted to 3.32%.

Take `O=C(Nc1n[nH]c2nnc(-c3cccnc3)cc12)C1CC1`: the inhibition is -1.23%.

Regarding `COC(=O)Nc1nc2ccc(Oc3ccc(NC(=O)Nc4cc(C(F)(F)F)ccc4F)cc3)cc2s1`, the inhibition is -0.83%.

In the case of `NC(=O)c1ccc2c(-c3ccnc(NCCCO)n3)c(-c3ccc(F)cc3)nn2c1`, the inhibition came out at 5.28%.

With `NS(=O)(=O)c1ccc(N/N=C2\C(=O)Nc3ccc(C(=O)NCc4ccncc4)cc32)cc1`, the inhibition was 4.99%.

Consider `CNC(=O)c1ncccc1Nc1nc(Nc2cc3c(cc2OC)CCCN3C(=O)CN(C)C)nc2[nH]ccc12`, for which the inhibition is 5.37%.

With `COc1ccccc1-c1cc(/C=C2\C(=O)Nc3ncc(Br)cc32)cc(Br)c1O`, the inhibition came to 4.87%.

On to `CN(C)CCNC(=O)Nc1ccc(N(C)c2ccnc(Nc3ccc(CS(C)(=O)=O)cc3)n2)cc1`, for which the inhibition was found to be 4.64%.

`CS(=O)(=O)CCNCc1ccc(-c2ccc3ncnc(Nc4ccc(OCc5ccccc5)cc4)c3c2)o1`: the inhibition worked out at 4.78%.

For the compound `COC(=O)Nc1nc2cc(Oc3ccc(NC(=O)Nc4ccccc4)cc3)ccc2[nH]1`, the inhibition worked out at 4.43%.

For the compound `O=C(O[C@H]1CN[C@H](C#Cc2cc3ncnc(Nc4ccc(OCc5cccc(F)c5)c(Cl)c4)c3s2)C1)N1CCOCC1`, the inhibition turned out to be 7.04%.

With `CCCNc1cccc(-n2ncc3c(N/N=C/c4ccncc4)ncnc32)c1`, the inhibition worked out at 2.56%.

`CC1=C(C(=O)Nc2ccc3[nH]nc(C)c3c2)C(c2ccc(C(F)(F)F)cc2)CC(=O)N1` (stereo unspecified): the inhibition turned out to be 2.48%.

On to `CN1CCC(C(=O)Nc2n[nH]c3nc(-c4ccc(O)cc4)c(Br)cc23)CC1`, for which the inhibition is 4.67% and 1.73%.

For the compound `Cc1cc(O)cc(C)c1/C=C/c1cncc(C(=O)OC(C)(C)C)c1`, the inhibition was 3.11%.

As to `CN1CCN(Cc2ccc(-c3cc4ncnc(Nc5ccc(OCc6cccc(F)c6)c(Cl)c5)c4s3)o2)CC1`, the inhibition is 3.47% and 7.21%.
